# About 14,000 (4.5%) of roughly 310,000 compounds showed an effect of 50% or more. The effect is printed as a negative number. This is one part of a sample in which strong results are shown more often than they occur.
# Biological target: human ether-à-go-go-related gene (hERG) potassium channel (human, UniProt Q12809)
# Experiment: primary screen, population patch clamp on CHO cells stably expressing hERG; higher = less effect of the substance
# 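Further: peak tail current of the secondary pulse compared with the same well before compound.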
# human ether-à-go-go-related gene (hERG) potassium channel, sequence (Q12809 whole entry, looked up): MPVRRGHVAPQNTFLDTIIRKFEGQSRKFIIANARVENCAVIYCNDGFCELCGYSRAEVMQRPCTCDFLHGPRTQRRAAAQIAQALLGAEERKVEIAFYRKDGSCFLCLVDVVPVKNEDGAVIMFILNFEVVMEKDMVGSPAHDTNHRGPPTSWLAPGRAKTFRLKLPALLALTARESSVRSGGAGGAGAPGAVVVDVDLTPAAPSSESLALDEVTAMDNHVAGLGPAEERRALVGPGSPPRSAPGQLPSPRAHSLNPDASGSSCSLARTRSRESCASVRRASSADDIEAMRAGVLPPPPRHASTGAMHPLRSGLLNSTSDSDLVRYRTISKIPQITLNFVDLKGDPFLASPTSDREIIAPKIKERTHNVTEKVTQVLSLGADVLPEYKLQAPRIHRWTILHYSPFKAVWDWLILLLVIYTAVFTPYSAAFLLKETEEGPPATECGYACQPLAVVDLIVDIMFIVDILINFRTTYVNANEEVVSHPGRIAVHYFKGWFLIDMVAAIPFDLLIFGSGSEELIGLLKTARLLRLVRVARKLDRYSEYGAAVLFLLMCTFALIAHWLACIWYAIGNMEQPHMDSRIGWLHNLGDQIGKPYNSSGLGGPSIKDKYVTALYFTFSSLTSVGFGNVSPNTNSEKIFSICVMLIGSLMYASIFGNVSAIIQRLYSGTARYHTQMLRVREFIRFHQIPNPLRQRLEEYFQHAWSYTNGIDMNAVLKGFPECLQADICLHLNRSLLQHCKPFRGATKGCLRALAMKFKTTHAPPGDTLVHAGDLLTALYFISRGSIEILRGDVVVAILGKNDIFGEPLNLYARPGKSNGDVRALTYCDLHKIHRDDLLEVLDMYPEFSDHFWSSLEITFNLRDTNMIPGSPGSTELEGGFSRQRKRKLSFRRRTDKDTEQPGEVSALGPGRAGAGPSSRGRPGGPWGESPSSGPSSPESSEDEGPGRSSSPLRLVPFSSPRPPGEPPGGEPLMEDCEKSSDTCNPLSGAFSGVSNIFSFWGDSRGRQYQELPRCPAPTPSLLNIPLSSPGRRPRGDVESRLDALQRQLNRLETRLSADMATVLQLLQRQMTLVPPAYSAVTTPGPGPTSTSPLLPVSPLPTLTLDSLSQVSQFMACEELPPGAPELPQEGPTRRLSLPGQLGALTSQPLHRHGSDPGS
row,Structure (SMILES),"hERG current change (%, negative = inhibition) at 10uM [%]"
1,O=C(CCCn1c(SCC(=O)Nc2ccccc2Cl)nc2ccccc2c1=O)NCC1CCCO1 (stereo not shown),-48.9
2,CCn1cc(C2N3CC4(C)CN2CC(C)(C3)C4=O)c2ccccc21 (stereo not shown),7.47
3,O=C(Cn1cnc2sc(-c3ccccc3)cc2c1=O)NCc1ccco1,-3.75
4,CN1CCN(c2ccc(NC(=S)NC(=O)/C=C/c3ccco3)cc2)CC1,-7.96
5,Cc1ccc(CNC(=O)CN2CCN(c3ccc(F)cc3)CC2)cc1,-50.8
6,Cn1c(=O)c2c(SC3CCCC3)nc(C3CC3)nc2n(C)c1=O,18.8
7,CCCCn1c(SCc2cccnc2)nc2c1c(=O)n(C)c(=O)n2C,-28
8,CN1C(=O)c2c(sc3c2CC(C)(C)SC3)N2CCN=C12.Cl,-72.6
9,COCCn1cnnc1SCC(=O)Nc1cccc(S(=O)(=O)N2CCCCCC2)c1,-60.3
10,Cc1cc(=O)oc2cc(OCCCC[n+]3ccccc3)ccc12.[Br-],4.72
11,O=C(NNC(=O)c1ccccc1-n1cccc1)c1ccccc1,-18.3
12,Cc1cccc2sc(N(CCCN(C)C)C(=O)c3nc4ccccc4s3)nc12.Cl,4.2
13,Cc1ccc2nc(SCC(=O)N3CCN(c4ccccc4)CC3)nc(=O)n2c1,-47.5
14,COc1ccc(-c2nnc(SCC(=O)Nc3sc4c(c3C#N)CCCC4)n2-c2ccccc2)cc1,15.4
15,COc1ccc(C[C@H]2CN3C(=NC[C@@H]3Cc3ccccc3)N2CCNC(=O)CCC2CCCCC2)cc1,-73.7
16,CSc1ncccc1C(=O)N1CCN(S(=O)(=O)c2ccc3ccccc3c2)CC1,-34.9
17,COc1c(C)cc(C(=O)C2CCCN(Cc3ccccn3)C2)cc1C (stereo not shown),-16.5
18,CCCN(CCC)Cc1cc(=O)oc2cc3c(cc12)CCC3,-9.37
19,CCCOC1CCCN(C(=O)c2cc(COc3ccc(-n4cncn4)cc3)on2)C1 (stereo not shown),-79
20,Cc1cccc(OCC(=O)Nc2ccc3oc(=O)ccc3c2)c1,8.55
21,CN1CCN(Cc2nc3c(c(=O)n(C)c(=O)n3C)n2CCCc2ccccc2)CC1,-13.4
22,COc1cccc(-c2csc(/C(C#N)=C/Nc3cc4oc5ccccc5c4cc3OC)n2)c1,12.8

row,Structure (SMILES),"hERG current change (%, negative = inhibition) at 10uM [%]"
1,CCN1CCN(S(=O)(=O)c2ccc(Cl)c(C(=O)Nc3ccc(OC(F)F)cc3)c2)CC1,-70.4
2,COc1ccc(CCNc2ccc(C(CC(N)=O)NC(=O)Cc3cccc4ccccc34)cc2[N+](=O)[O-])cc1 (stereo not shown),4.29
3,C/C(=N\NC(=O)c1c(Br)c(C)nn1C)c1cccc(NC(=O)C2CCC2)c1,-19.4
4,CC(=O)c1cccc(NC(=O)C(C)OC(=O)c2cc(=O)[nH]c3ccccc23)c1 (stereo not shown),-0.987
5,Cc1ccc(CNc2oc(COc3ccccc3Cl)nc2C#N)cc1,13.2
6,OCCCNc1nccc(-c2cc(Nc3cccc(Cl)c3)ncn2)n1,9.69
7,CC(C)CCN1CCN(Cc2ccc(N3CCNC3=O)cc2)CC1CCO (stereo not shown),-20.1
8,CCCSc1cc(Cl)nc(N)n1,-9.06
9,Cc1ccn2cc(-c3cccc(NC(=O)c4ccccc4)c3)nc2c1,-19.6
10,COc1cc(C2NC(=O)NC(C)=C2C(C)=O)cc(OC)c1OC (stereo not shown),9.41
11,CCCCCC(=O)Nc1ccc(N2CCN(CC)CC2)c(Cl)c1,-71.5
12,CN(CCc1ccccn1)Cc1ccc(Cl)c(Cl)c1,-36.3
13,COc1ccc(/C=C(/NC(=O)c2ccc(OC)c(OC)c2)C(=O)NCCCn2ccnc2)cc1,11.5
14,CCOc1ccc(OCCC(=O)OCC(=O)NCCc2ccc(S(N)(=O)=O)cc2)cc1,-4.49
15,CN(C)CC(O)COC(c1ccccc1)c1ccccc1 (stereo not shown),-51.6
16,FC(F)(F)c1cc(N2CCN(Cc3ccccc3)CC2)c2ccccc2n1,10.9
17,COc1ccc(CCN(C)Cc2ccncc2)cc1OC,-27.2
18,O=C(CN1CCC(n2nnc3cc(F)ccc32)CC1)N1CCCc2ccccc21,-64.2
19,COc1ccccc1C(=O)N/C(=C\c1ccc(Br)cc1)C(=O)NCCCO,-34.3
20,COc1ccc(C(=O)C2CCCN(C3CSCCSC3)C2)c(C)c1 (stereo not shown),-13
21,O=C(CC(c1ccccc1)c1cc(Br)ccc1O)NCCN1CCOCC1 (stereo not shown),-34.7
22,COC(=O)C1=C(c2ccc(F)cc2OCc2ccccc2)C[C@@H]2CC[C@H]1N2C(=O)NCCCc1ccccc1,4.96

row,Structure (SMILES),"hERG current change (%, negative = inhibition) at 10uM [%]"
1,Cc1ccc2c(c1)c1c(n2CC(O)CNC2CCCCC2)CCCC1.Cl (stereo not shown),-37.4
2,CCc1ccc(NC(=O)CC2C(=O)N(c3ccc(C)cc3)C(=O)N2CCc2ccncc2)cc1 (stereo not shown),-55.8
3,CCC1(c2ccccc2)NC(=O)N(CC(=O)c2ccc3c(c2)OCO3)C1=O (stereo not shown),-4.15
4,Cc1cccc2sc(N(CCN3CCOCC3)C(=O)CCS(=O)(=O)c3ccccc3)nc12.Cl,-13.3
5,O=C(Nc1nc(-c2ccc(Cl)cc2Cl)cs1)c1ccc(OCC2CCCO2)cc1 (stereo not shown),6.82
6,CCOC(=O)C1=C(N)Oc2cc(C)[nH]c(=O)c2C1c1ccncc1 (stereo not shown),11.9
7,O=C(CC1C(=O)NCCN1C(=S)Nc1ccccc1)Nc1ccc2c(c1)OCCO2 (stereo not shown),-15.2
8,Cc1ccc(NC(=O)CSc2nnc(-c3cccnc3)n2CCN2CCCCC2)cc1,-69
9,COc1cc(/C=N/NC(=O)Cc2ccccc2)ccc1Oc1ccc([N+](=O)[O-])cc1[N+](=O)[O-],1.03
10,CC(=O)c1cc2c(C)cc(=O)oc2cc1O,1.77
11,O=C(NNC(=O)C1CCN(Cc2cccc(F)c2)CC1)c1cccc(Cl)c1,-8.28
12,O=C(NCCCN1CCOCC1)/C(=C/c1ccc(F)cc1)NC(=O)c1ccccc1,-73.5
13,CCCCc1cc(=O)oc2c(CN3CCCC3)c(O)c(Cl)cc12,-20.9
14,CN(CCc1ccccn1)C1CCCN(S(=O)(=O)c2ccc(F)c(Cl)c2)C1 (stereo not shown),-48
15,O=C(NC1CCS(=O)(=O)C1)c1ccc(S(=O)(=O)N2CCCC2)cc1 (stereo not shown),9.83
16,Cc1ccc(CN2CCN(/N=C/c3cccnc3)CC2)c(C)c1,-47.5
17,O=C(Cc1coc2cc3c(cc12)CCC3)OCc1cc(=O)n2c(n1)sc1ccccc12,4.53
18,COc1ccc(C(=O)Oc2cc(C)[nH]c(=O)c2[N+](=O)[O-])c(OC)c1,11.9
19,CC(C)(C)c1ccc(C(=O)N2CCC(C(=O)N3CCCCC3)CC2)cc1,-3.01
20,CCOc1ccc(N2CC(C(=O)NCCN3C(=O)S/C(=C\c4cccnc4)C3=O)CC2=O)cc1 (stereo not shown),-0.149
21,CC(C)CCN1CCN(C2CCN(c3ccc4c(c3)OCO4)CC2)CC1CCO (stereo not shown),-17.6
22,COc1ccc(C=NCCC2(O)CC(C)N(C)CC2C)cc1 (stereo not shown),8.31

row,Structure (SMILES),"hERG current change (%, negative = inhibition) at 10uM [%]"
1,CC1=C/C(=C\C=C(C#N)C#N)N(C)c2ccccc21,9.34
2,NC(=O)c1nc(-c2ccco2)nc2c1[nH]c(=O)n2-c1ccc(Cl)c(Cl)c1,-9.13
3,CCCCCCCSc1cc(OC)c(CCNC)cc1OC.O=C(O)/C=C\C(=O)O,-41.3
4,O=C(NNC(=O)c1cccc(S(=O)(=O)N2CCN(c3ccccc3)CC2)c1)c1ccc(Cl)cc1,-59.5
5,CC(CCc1ccccc1)NC(=O)Cc1ccccc1 (stereo not shown),2.65
6,CCC(C)(C)n1nnnc1C(c1ccc(OC)c(OC)c1)N1CCN(c2ccc(F)cc2)CC1.Cl (stereo not shown),-72.9
7,CCCCn1c(SCC(=O)NC2CCCC2)nc2ccccc2c1=O,-4.43
8,Cc1cccc(C(=O)N=c2c(C#N)cc3c(=O)n4cccc(C)c4nc3n2Cc2ccco2)c1,-65
9,CCCNS(=O)(=O)c1ccc2c(c1)CCCN2C(C)=O,-4.81
10,CCCCn1c(=O)[nH]c(=O)c2c1nc(-c1ccc(C(F)(F)F)cc1)n2C,3.8
11,CCOC(=O)N1CCN(c2c(N3CCN(c4cc(C)ccc4C)CC3)c(=O)c2=O)CC1,-15.1
12,COc1ccc(CNC(=O)CN2CCN(c3ccc(F)cc3)CC2)cc1,-39.1
13,CCN(CC)CCNC(=O)c1cc(-c2ccco2)nc2ccccc12.Cl,-65.5
14,CC(C)(C)C(=O)Nc1nnc(SCC(=O)NC2CCCCC2)s1,2.34
15,C=CC1CN2CCC1CC2[C@@H](OC(=O)c1ccc(OC)cc1)c1ccnc2ccccc12 (stereo partly shown),-37.3
16,CCCN(CCC)CCCNC(=O)c1cc2cc3ccc(Cl)cc3nc2o1,-61
17,CN1CCN(c2nc3c(c(=O)[nH]c(=O)n3C)n2CCCSc2nnnn2-c2ccccc2)CC1,-51.2
18,CCOC(=O)C1CCCCC12C(C#N)=C(N)Oc1n[nH]c(C)c12 (stereo not shown),10.1
19,COc1ccc2oc(=O)c(C(=O)N3CCN(C(=O)c4ccco4)CC3)cc2c1,-12.9
20,O=S(=O)(NCC(c1cccnc1)N1CCc2ccccc2C1)c1ccccc1 (stereo not shown),10.3
21,Cc1cc(C(=O)CSc2ncn[nH]2)c(C)n1-c1cccc(S(=O)(=O)N2CCOCC2)c1,-28.5
22,CCOc1ccc(NC(=O)c2ccc(-c3csc(C)n3)cc2)cc1,16.5
